The list is not random: actives were taken first. Their share in the collection is about 3.2%.
rCAG binder = r(CAG) repeat RNA binding; TO-PRO-1 dye displacement fluorescence; inhibition, % at 3 µM; 1.3% of 370,000 active;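 active = inhibition above the plate cutoff, the mean of all test compounds on that plate plus 3 SD, cut at about 35% in these data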;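 also: higher means more dye released from RNA so lower well fluorescence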
bovine MsrA act = activators of bovine methionine sulfoxide reductase A; activation, % at 10.6 µM; AID 602163; purified bovine MsrA, absorbance read-out; 0.3% of 360,000 active; in the data active = activation above about 7.5%
PG9 binder = small molecules binding HIV-1 gp120 antibody PG9. TR-FRET gp120-PG9 antibody binding. inhibition, % at 6.7 µM. 0.43% of 360,000 active. AID 624416; in the data active = inhibition above about 8.5%
MsrA inhibitor = inhibits bovine methionine sulfoxide reductase A | 0.75% of 360,000 active | inhibition, % at 15.5 µM | purified bovine MsrA, absorbance read-out | AID 651718; in the data active = inhibition above about 4.5%
HGIII-sPLA2 inh = Blocks human group III sPLA2 activity. AID 743126. inhibition, % at 12.2 µM. 0.56% of 370,000 active. Q9NZ20. QFRET BODIPY PC-A2 liposome hydrolysis, fluorescence;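 active = inhibition above mean plus 3 SD of compounds lying within the high and low control bounds, cut at about 19% in these data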
Target sequence (Q9NZ20 whole entry, looked up): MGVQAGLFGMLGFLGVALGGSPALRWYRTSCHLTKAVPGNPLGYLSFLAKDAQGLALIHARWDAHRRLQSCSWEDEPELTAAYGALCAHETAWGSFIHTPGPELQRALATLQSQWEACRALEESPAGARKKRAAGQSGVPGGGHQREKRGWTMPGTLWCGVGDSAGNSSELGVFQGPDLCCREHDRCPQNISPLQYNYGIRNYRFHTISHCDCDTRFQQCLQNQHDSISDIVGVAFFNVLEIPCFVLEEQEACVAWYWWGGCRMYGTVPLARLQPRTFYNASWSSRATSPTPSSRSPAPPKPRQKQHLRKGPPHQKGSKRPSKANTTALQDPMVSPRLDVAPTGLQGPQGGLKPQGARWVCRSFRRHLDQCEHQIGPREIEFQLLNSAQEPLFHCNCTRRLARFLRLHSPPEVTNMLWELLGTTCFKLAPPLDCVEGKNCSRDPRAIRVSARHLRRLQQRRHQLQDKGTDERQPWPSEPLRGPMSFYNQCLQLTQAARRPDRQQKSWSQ
rCAG bind conf = r(CAG) RNA repeat binding, confirmation; shares compounds with rCAG binder; TO-PRO-1 dye displacement fluorescence; inhibition, % at 3 µM; 70% of 4,300 active; AID 652065;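 active = inhibition above a per-plate cutoff, the mean inhibition of sample wells plus 3 SD, cut at about 35% in these data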;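 also: loss of TO-PRO-1 fluorescence as compound displaces dye from 1x1 AA loop RNA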
DNA CAG counter = DNA CAG dye complex inhibition counter-screen. shares compounds with rCAG binder. d(CAG) DNA oligo TO-PRO-1 dye displacement, fluorescence. inhibition, % at 3 µM. 94% of 4,300 active;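 active = inhibition above its plate's cutoff, the mean test-well inhibition plus 3 SD, cut at about 4.8% in these data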;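 also: hits displace the dye from DNA and so lower well fluorescence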
DNA CAG DR = disrupts DNA CAG TO-PRO-1 complex in dose response; shares compounds with rCAG binder; DNA CAG/GTC duplex TO-PRO-1 dye displacement fluorescence; IC50, µM; 20% of 250 active; in the data active = IC50 below about 10 µM
A number is an active result.

Screening O=c1[nH]n2c(=O)c3c([nH]c2c1N=Nc1cccc(C(F)(F)F)c1)CCCC3 returned rCAG binder 98.8, bovine MsrA act inactive, PG9 binder inactive, MsrA inhibitor inactive, HGIII-sPLA2 inh inactive, rCAG bind conf 76.4 and DNA CAG counter 42.3.
For CCS(=O)(=O)NC(=O)C1(C)CCN1C(=O)C1(c2ccc(Cl)cc2)CC1 (stereo not given) the results were rCAG binder inactive, bovine MsrA act inactive, PG9 binder inactive, MsrA inhibitor inactive and HGIII-sPLA2 inh inactive.
Screening COc1ccc(N2C(=O)C3C(c4ccc(C(=O)O)cc4)NC(Cc4ccccc4)(C(=O)O)C3C2=O)c([N+](=O)[O-])c1 (stereo not given) returned rCAG binder 37.2, bovine MsrA act inactive, PG9 binder inactive, MsrA inhibitor inactive, HGIII-sPLA2 inh inactive, rCAG bind conf inactive and DNA CAG counter 6.6.
`COc1cccc(N=Nc2c(=O)[nH]n3c(=O)c4c([nH]c23)CCC4)c1` gave rCAG binder 38.8, bovine MsrA act inactive, PG9 binder inactive, MsrA inhibitor inactive, HGIII-sPLA2 inh inactive, rCAG bind conf inactive and DNA CAG counter 7.6.
`Cc1ccc(S(=O)(=O)Nc2c(C(=O)O)[nH]c3ccccc23)cc1C` gave rCAG binder 46, bovine MsrA act inactive, PG9 binder inactive, MsrA inhibitor inactive, HGIII-sPLA2 inh inactive, rCAG bind conf inactive and DNA CAG counter 11.
S=C(NCCCN1CCOCC1)NCCCN1CCOCC1 was read as rCAG binder inactive, bovine MsrA act inactive, PG9 binder inactive, MsrA inhibitor inactive and HGIII-sPLA2 inh inactive.
`O=C(O)c1ccc(CCCc2ccccc2)cc1` gave rCAG binder inactive, bovine MsrA act inactive, PG9 binder inactive, MsrA inhibitor inactive and HGIII-sPLA2 inh inactive.
`O=C(NCCc1c[nH]c2ccccc12)OCc1cn(Cc2ccc(F)cc2F)nn1` gave rCAG binder inactive and HGIII-sPLA2 inh inactive.
Screening CC(C)CNc1cccc2c1S(=O)(=O)N(Cc1cn(Cc3cccc(F)c3)nn1)Cc1ccccc1O2 returned rCAG binder inactive and HGIII-sPLA2 inh inactive.
Screening CN(CCc1ccccn1)C(=O)Cn1nc(-c2ccccc2)ccc1=O returned rCAG binder inactive and HGIII-sPLA2 inh inactive.
CN(C)c1ccc2nc3ccc(=O)cc-3sc2c1 was read as rCAG binder 35.4, bovine MsrA act inactive, PG9 binder inactive, MsrA inhibitor inactive, HGIII-sPLA2 inh inactive, rCAG bind conf inactive and DNA CAG counter 11.9.
COC(=O)[C@]12C[C@H](CC(=O)N3CCC(c4ccccc4)CC3)C(=O)N(CCc3ccc(OC)c(OC)c3)C1=C[C@H](COCc1ccccc1)O[C@@H]2C was read as rCAG binder inactive and HGIII-sPLA2 inh inactive.
For CN(Cc1ccc(F)cc1)S(=O)(=O)c1nnc(NC(=O)c2ccccc2Br)s1 the results were rCAG binder 68, bovine MsrA act inactive, PG9 binder inactive, MsrA inhibitor inactive, HGIII-sPLA2 inh inactive, rCAG bind conf 48 and DNA CAG counter 14.
`C#CCNC(=O)C[C@H]1C(=O)N(CCc2ccc(Cl)cc2)C2=CCCC[C@@]21C(=O)OCC` gave rCAG binder inactive and HGIII-sPLA2 inh inactive.
Screening Cc1cc(NS(=O)(=O)c2ccc(NC(=O)/C=C/c3c(F)cccc3Cl)cc2)nc(C)n1 returned rCAG binder 43, bovine MsrA act inactive, PG9 binder inactive, MsrA inhibitor inactive, HGIII-sPLA2 inh inactive, rCAG bind conf inactive and DNA CAG counter 8.7.
Screening COc1cccc(-c2coc3c(C)c4oc(=O)c(CCC(=O)O)c(C)c4cc23)c1 returned rCAG binder 58, bovine MsrA act inactive, PG9 binder inactive, MsrA inhibitor inactive, HGIII-sPLA2 inh inactive, rCAG bind conf 74, DNA CAG counter 34 and DNA CAG DR inactive.
Screening COc1ccc2nc(N=Nc3ccc(N(C)C)cc3)sc2c1 returned rCAG binder inactive, bovine MsrA act inactive, PG9 binder inactive, MsrA inhibitor inactive and HGIII-sPLA2 inh inactive.
COC(=O)c1c(C)[nH]c(C)c1-c1ccc(C)cc1 was read as rCAG binder 43.2, bovine MsrA act inactive, PG9 binder inactive, MsrA inhibitor inactive, HGIII-sPLA2 inh inactive, rCAG bind conf inactive and DNA CAG counter inactive.
